In PubChem BioAssay (EPA / NIEHS):
Inconclusive results are not listed. The source made the active and inactive calls. Rule for the calls, unless noted: active = hit-call score of the fitted dose curve at least 0.9, where 1 is the maximum; inactive = score below 0.9.

Key:
[1] = biological target: Bile acid receptor (Homo sapiens) (UniProt Q96RI1); experiment: ATG_FXR_TRANS: Attagene TRANS-FACTORIAL HepG2 Assay for Farnesoid X Receptor (FXR) (AID 2282979; active = hit-call score of the fitted dose curve at least 0.9, where 1 is the maximum;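 note: hits raise reporter mRNA above DMSO so AC50 marks FXR activation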); details: HepG2 Attagene TRANS FXR-GAL4 reporter transcription
Bile acid receptor (Homo sapiens), sequence (Q96RI1 whole entry, looked up, the tested form may be a part): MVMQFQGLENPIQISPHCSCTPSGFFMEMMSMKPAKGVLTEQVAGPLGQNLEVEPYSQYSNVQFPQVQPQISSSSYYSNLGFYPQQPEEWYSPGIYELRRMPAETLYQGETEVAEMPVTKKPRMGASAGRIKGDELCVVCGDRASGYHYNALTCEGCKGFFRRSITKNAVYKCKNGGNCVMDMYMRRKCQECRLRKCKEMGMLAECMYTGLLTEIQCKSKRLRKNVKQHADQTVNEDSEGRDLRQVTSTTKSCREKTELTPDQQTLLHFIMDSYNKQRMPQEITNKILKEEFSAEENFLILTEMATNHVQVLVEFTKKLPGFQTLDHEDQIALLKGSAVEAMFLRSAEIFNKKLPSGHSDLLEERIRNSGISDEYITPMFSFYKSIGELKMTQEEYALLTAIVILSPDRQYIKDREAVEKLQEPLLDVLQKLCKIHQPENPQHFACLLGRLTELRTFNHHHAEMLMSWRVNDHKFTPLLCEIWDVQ
Summary of the method: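 After 24 h chemical treatment of transfected HepG2 cells, GAL4-UAS reporter transcripts driven by an exogenous FXR-GAL4 fusion were measured by RT-PCR and capillary electrophoresis. Increases over DMSO were fitted.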

[2] = biological target: Oxysterols receptor LXR-alpha (Homo sapiens) (UniProt Q13133); experiment: ATG_LXRa_TRANS: Attagene TRANS-FACTORIAL HepG2 Assay for human Liver X Receptor alpha (LXRa) (AID 2282980; active = hit-call score of the fitted dose curve at least 0.9, where 1 is the maximum); details: HepG2 Attagene TRANS reporter, LXRa transactivation
Oxysterols receptor LXR-alpha (Homo sapiens), sequence (Q13133 whole entry, looked up, the tested form may be a part): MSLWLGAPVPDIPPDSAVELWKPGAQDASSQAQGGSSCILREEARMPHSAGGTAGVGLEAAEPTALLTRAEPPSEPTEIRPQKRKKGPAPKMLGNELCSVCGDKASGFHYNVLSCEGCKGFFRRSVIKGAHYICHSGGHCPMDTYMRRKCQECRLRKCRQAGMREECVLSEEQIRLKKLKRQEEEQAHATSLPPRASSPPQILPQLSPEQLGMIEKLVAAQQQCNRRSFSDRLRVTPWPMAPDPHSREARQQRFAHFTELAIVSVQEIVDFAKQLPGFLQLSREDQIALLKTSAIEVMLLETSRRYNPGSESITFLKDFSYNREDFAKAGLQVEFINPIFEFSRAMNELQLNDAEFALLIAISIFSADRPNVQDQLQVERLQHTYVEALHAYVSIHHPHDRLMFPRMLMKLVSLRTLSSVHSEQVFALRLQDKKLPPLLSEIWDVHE
Summary of the method: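 In this multiplexed TRANS system, compounds act on HepG2 cells carrying GAL4-UAS reporter units and a receptor-GAL4 fusion for 24 h. Induced reporter RNA is amplified, fluorescently labelled and sized by capillary electrophoresis, with DMSO as baseline.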

[3] = biological target: Hepatocyte nuclear factor 4-alpha (Homo sapiens) (UniProt P41235); experiment: ATG_HNF4a_TRANS: Attagene TRANS-FACTORIAL HepG2 Assay for human Hepatocyte Nuclear Factor 4 alpha (HNF4a) (AID 2282982; active = hit-call score of the fitted dose curve at least 0.9, where 1 is the maximum); details: HepG2 HNF4a transactivation reporter, mRNA readout
Hepatocyte nuclear factor 4-alpha (Homo sapiens), sequence (P41235 whole entry, looked up, the tested form may be a part): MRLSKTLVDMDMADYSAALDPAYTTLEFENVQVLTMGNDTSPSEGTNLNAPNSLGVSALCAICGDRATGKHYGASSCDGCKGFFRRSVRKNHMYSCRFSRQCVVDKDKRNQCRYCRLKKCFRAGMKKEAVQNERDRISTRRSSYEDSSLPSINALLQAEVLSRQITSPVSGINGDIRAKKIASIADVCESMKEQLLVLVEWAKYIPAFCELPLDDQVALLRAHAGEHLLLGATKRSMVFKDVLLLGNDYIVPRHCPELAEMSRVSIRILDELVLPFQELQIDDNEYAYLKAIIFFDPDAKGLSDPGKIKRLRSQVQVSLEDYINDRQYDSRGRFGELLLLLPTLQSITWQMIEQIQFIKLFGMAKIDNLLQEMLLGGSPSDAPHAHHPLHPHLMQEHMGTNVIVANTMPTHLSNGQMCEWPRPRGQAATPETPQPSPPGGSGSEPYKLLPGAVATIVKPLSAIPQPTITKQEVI
Summary of the method: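 Activity of an exogenous HNF4a–Gal4 fusion scored as induced GAL4-UAS reporter transcripts after 24 h chemical exposure of transfected human HepG2 cells. Read-out via RT-PCR with 6-FAM labelling and capillary electrophoresis; rise over DMSO baseline.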

[4] = ATG_M_32_TRANS: Attagene TRANS-FACTORIAL HepG2 Assay for M32 Transcription Factor (Internal Marker) (AID 2282984; active = hit-call score of the fitted dose curve at least 0.9, where 1 is the maximum;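 note: transcript level of a background control reporter unit measured by RT-PCR and capillary electrophoresis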); details: HepG2 Attagene TRANS M32 internal marker reporter
Summary of the method: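 Internal background reporter in transfected HepG2: after 24 h chemical exposure, RNA reverse-transcribed, reporter cDNA amplified, fluorescently labelled and HpaI-cut, then sized by capillary electrophoresis. Gain of signal fitted against DMSO control.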

[5] = biological target: Nuclear receptor subfamily 4 group A member 2 (Homo sapiens) (UniProt P43354); experiment: ATG_NURR1_TRANS: Attagene TRANS-FACTORIAL HepG2 Assay for human Nuclear Receptor Related Protein 1 (NURR1) (AID 2282985; active = hit-call score of the fitted dose curve at least 0.9, where 1 is the maximum); details: HepG2 Attagene TRANS reporter, mRNA readout
Nuclear receptor subfamily 4 group A member 2 (Homo sapiens), sequence (P43354 whole entry, looked up, the tested form may be a part): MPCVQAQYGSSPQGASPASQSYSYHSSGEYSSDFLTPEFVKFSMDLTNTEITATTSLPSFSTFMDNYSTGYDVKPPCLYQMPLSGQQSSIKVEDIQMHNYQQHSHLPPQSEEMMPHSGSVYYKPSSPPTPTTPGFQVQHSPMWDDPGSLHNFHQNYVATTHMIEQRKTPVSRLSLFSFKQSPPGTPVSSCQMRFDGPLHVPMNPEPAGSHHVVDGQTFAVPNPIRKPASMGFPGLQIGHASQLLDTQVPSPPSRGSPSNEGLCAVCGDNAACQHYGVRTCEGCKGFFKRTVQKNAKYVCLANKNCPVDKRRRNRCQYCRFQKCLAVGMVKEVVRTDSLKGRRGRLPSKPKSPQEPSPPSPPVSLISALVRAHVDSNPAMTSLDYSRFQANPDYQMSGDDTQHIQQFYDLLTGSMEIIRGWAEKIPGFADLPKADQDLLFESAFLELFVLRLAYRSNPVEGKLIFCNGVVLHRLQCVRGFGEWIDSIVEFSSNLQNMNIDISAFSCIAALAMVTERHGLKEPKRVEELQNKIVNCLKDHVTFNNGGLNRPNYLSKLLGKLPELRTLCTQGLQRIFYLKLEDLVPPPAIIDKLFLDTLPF
Summary of the method: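 Reporter transcript induction, measured by RT-PCR with fluorescent labelling, HpaI digestion and capillary electrophoresis, after 24 hr dosing of human HepG2 cells transiently expressing an exogenous NR-Gal4 fusion with GAL4-UAS-driven reporters; DMSO as baseline.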

[6] = biological target: Transcriptional activator Myb (Homo sapiens) (UniProt P10242); experiment: ATG_Myb_CIS: Attagene CIS-FACTORIAL HepG2 Assay for human Myeloblastosis (Myb) Proto-Oncogene Transcription Factor (AID 2282986); details: HepG2 Attagene CIS-FACTORIAL Myb reporter transcription; actives raise or lower the signal
Transcriptional activator Myb (Homo sapiens), sequence (P10242 whole entry, looked up): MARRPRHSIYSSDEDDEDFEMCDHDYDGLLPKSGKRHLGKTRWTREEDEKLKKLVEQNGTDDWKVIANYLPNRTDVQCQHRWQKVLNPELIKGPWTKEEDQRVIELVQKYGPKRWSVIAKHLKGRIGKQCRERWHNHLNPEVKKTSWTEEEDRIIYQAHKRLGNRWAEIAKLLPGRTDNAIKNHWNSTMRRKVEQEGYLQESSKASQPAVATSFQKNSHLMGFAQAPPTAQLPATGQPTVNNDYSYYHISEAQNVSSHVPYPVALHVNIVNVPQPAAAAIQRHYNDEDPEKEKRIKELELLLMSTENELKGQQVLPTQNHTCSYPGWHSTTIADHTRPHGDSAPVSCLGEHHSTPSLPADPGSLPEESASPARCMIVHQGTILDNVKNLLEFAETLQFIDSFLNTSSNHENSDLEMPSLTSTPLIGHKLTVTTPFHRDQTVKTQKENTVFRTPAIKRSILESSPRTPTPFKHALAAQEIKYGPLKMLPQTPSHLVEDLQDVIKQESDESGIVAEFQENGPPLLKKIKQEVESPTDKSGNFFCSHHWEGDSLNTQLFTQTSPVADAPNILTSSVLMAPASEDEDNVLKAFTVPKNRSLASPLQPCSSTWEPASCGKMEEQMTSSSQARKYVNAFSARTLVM
Summary of the method: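 Reporter mRNA is quantified by RT-PCR and capillary electrophoresis 24 h after dosing HepG2 cells transfected with cis-regulated reporter units, which track endogenous transcription factor activity. Gain and loss of signal are fitted versus DMSO baseline.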

[7] = ATG_NFI_CIS: Attagene CIS-FACTORIAL HepG2 Assay for human Nuclear Factor I (NFI) (AID 2282989); details: HepG2 cis-regulatory reporter, NFI response element transcription; actives raise or lower the signal
Summary of the method: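 Reporter transcripts were measured by RT-PCR with fluorescent primer extension and capillary electrophoresis 24 h post-treatment. HepG2 cells carried transiently transfected cis-regulated reporter constructs reporting endogenous factor activity; gain or loss fitted against DMSO baseline.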

[8] = biological target: Myc proto-oncogene protein (Homo sapiens) (UniProt P01106); experiment: ATG_Myc_CIS: Attagene CIS-FACTORIAL HepG2 Assay for human Myelocytomatosis (Myc) Proto-Oncogene Transcription Factor (AID 2282990); details: HepG2, Attagene cis-reporter transcription factor activity; actives raise or lower the signal
Myc proto-oncogene protein (Homo sapiens), sequence (P01106 whole entry, looked up): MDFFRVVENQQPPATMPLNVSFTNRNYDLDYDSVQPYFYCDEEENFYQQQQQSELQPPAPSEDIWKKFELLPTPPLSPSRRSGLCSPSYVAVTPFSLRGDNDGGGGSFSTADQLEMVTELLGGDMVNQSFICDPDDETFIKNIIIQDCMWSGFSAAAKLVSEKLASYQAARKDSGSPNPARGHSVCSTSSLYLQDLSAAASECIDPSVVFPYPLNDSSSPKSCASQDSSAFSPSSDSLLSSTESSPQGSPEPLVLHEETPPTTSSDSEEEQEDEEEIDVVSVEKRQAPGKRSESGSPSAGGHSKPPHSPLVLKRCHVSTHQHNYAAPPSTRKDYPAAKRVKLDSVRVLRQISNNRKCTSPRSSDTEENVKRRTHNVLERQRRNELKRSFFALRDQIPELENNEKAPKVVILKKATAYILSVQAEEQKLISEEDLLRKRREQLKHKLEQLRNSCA
Summary of the method: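 Cells of the HepG2 human liver line bear multiple cis-driven reporter transcription units. Reporter mRNA after 24 h exposure is reverse-transcribed, amplified, labelled and resolved by capillary electrophoresis, with gain- or loss-of-signal fitting relative to DMSO.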

[9] = ATG_NF_kB_CIS: Attagene CIS-FACTORIAL HepG2 Assay for human Nuclear Factor Kappa B (NF-kB) (AID 2282991); details: HepG2 Attagene cis-factorial NF-kB reporter mRNA; actives raise or lower the signal
Summary of the method: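 Readout is reporter transcript level, gain or loss versus DMSO, measured 24 h post-dose via RT-PCR, fluorescent labelling and capillary electrophoresis. Human HepG2 liver cells carried transiently transfected CIS reporter constructs reflecting endogenous factors.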

[10] = ATG_NRF2_ARE_CIS: Attagene CIS-FACTORIAL HepG2 Assay for human Nuclear Factor Erythroid 2 Related Factor 2 (NFR2) response to Antioxidant Response Elements (ARE) (AID 2282992); details: HepG2 Attagene ARE/NRF2 reporter, transcription factor activity; actives raise or lower the signal
Summary of the method: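 Endogenous transcription factor activity read out as reporter transcript levels (RT-PCR plus capillary electrophoresis, fluorescence) in transiently transfected HepG2 cells. Measured at 24 h after dosing; gain or loss of signal fitted versus DMSO.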

[11] = ATG_Oct_MLP_CIS: Attagene CIS-FACTORIAL HepG2 Assay for human Octamer-Binding Transcription Factor (Oct) (AID 2282993); details: HepG2 Attagene cis-factorial Oct reporter, mRNA; actives raise or lower the signal
Summary of the method: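 Readout is reporter transcript level from RT-PCR with fluorescent primer extension and capillary electrophoresis, fitted in both directions against DMSO. Transfected HepG2 reporter units report endogenous factor activity after 24 h dosing.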

[12] = biological target: Oxysterols receptor LXR-beta (Homo sapiens) (UniProt P55055); experiment: ATG_LXRb_TRANS: Attagene TRANS-FACTORIAL HepG2 Assay for human Liver X Receptor beta (LXRb) (AID 2282981; active = hit-call score of the fitted dose curve at least 0.9, where 1 is the maximum); details: HepG2 Attagene TRANS GAL4-LXRb reporter, mRNA
Oxysterols receptor LXR-beta (Homo sapiens), sequence (P55055 whole entry, looked up, the tested form may be a part): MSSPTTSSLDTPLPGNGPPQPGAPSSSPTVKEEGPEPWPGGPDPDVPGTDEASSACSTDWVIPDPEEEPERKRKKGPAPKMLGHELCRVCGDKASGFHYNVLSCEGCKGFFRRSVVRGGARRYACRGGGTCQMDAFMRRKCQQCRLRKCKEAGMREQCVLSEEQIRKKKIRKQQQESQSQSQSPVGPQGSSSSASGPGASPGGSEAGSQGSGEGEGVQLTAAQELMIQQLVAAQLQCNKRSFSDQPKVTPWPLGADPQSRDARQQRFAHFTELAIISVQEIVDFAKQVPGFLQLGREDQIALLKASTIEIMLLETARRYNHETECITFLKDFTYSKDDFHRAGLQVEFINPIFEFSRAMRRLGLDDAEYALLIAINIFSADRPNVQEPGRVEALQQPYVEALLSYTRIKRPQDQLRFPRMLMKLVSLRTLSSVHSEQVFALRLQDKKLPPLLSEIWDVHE
Summary of the method: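 After 24 h chemical treatment of transfected HepG2 cells carrying exogenous NR-Gal4 chimeras, reporter mRNA was quantified by fluorescent RT-PCR and capillary electrophoresis; activity taken as increase over DMSO controls.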

[13] = ATG_M_06_TRANS: Attagene TRANS-FACTORIAL HepG2 Assay for M06 Transcription Factor (Internal Marker) (AID 2282983; active = hit-call score of the fitted dose curve at least 0.9, where 1 is the maximum); details: HepG2 Attagene TRANS M06 internal marker reporter
Summary of the method: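 Multi-reporter-transfected HepG2, 24 h treatment; reporter transcripts quantified via RT-PCR, primer-extension labelling and CE. DMSO-normalized gain-of-signal fit.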

[14] = biological target: Cellular tumor antigen p53 (Homo sapiens) (UniProt P04637); experiment: ATG_p53_CIS: Attagene CIS-FACTORIAL HepG2 Assay for human p53 Transcription Factor (AID 2282994); details: HepG2 p53 cis-element reporter, Attagene mRNA; actives raise or lower the signal
Cellular tumor antigen p53 (Homo sapiens), sequence (P04637 whole entry, looked up): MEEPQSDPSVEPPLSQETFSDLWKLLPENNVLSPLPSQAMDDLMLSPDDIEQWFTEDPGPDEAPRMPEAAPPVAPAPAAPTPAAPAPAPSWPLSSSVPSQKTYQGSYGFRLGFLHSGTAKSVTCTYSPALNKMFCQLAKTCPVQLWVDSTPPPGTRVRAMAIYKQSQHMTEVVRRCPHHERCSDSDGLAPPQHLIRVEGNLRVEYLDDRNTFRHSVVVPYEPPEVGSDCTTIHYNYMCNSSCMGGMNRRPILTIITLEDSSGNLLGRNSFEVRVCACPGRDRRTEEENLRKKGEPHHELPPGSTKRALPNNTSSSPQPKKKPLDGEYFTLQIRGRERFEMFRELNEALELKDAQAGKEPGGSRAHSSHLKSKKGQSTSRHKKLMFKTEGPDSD
Summary of the method: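 Endogenous p53 activity read in transiently transfected HepG2 from a cis-element-driven reporter transcript after 24 h exposure. RNA reverse-transcribed, PCR-amplified, fluorescently labelled and sized by capillary electrophoresis; gain or loss fitted against DMSO baseline.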

[15] = biological target: Nuclear respiratory factor 1 (Homo sapiens) (UniProt Q16656); experiment: ATG_NRF1_CIS: Attagene CIS-FACTORIAL HepG2 Assay for human Nuclear Respiratory Factor 1 (NRF1) Orphan Gene (AID 2282987); details: HepG2 NRF1 cis-element reporter, Attagene multiplex; actives raise or lower the signal
Nuclear respiratory factor 1 (Homo sapiens), sequence (Q16656 whole entry, looked up): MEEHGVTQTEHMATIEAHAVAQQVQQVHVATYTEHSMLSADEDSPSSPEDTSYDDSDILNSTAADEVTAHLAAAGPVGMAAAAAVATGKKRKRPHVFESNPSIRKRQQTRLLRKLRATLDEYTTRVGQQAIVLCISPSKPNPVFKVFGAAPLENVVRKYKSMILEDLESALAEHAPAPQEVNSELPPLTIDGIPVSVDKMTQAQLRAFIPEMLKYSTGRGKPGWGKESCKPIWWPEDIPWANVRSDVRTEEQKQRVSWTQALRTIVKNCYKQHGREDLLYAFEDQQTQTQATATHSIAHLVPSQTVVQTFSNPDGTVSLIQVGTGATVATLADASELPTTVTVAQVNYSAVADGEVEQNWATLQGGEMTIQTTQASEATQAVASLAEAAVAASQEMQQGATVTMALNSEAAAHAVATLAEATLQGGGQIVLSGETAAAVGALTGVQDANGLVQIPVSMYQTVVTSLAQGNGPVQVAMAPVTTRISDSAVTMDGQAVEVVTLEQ
Summary of the method: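 Endogenous NRF1-driven reporter transcription in transfected HepG2 cells after 24 h treatment. Readout: RT-PCR products, 6-FAM labelled and resolved by capillary electrophoresis; changes fitted both directions relative to DMSO.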

[16] = BSK_3C_TissueFactor: BioMAP Diversity Plus: 3C Assay for Tissue Factor Biomarker Activity (AID 2282997); details: BioMAP 3C HUVEC, tissue factor biomarker readout; actives raise or lower the signal
Summary of the method: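 In this endothelial system, HUVEC are treated for 24 h and Tissue Factor is assessed by ELISA, normalised to DMSO.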

[17] = BSK_3C_uPAR: BioMAP Diversity Plus: 3C Assay for Urokinase-type plasminogen activator receptor (uPAR) Biomarker Activity (AID 2282998); details: BioMAP 3C HUVEC, uPAR biomarker ELISA; actives raise or lower the signal
Summary of the method: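 Cell-surface uPAR on HUVEC (3C system) read by ELISA at 24 h post-treatment, with DMSO as baseline and fitting in both directions. Parallel cultures stained with SRB to flag overt cytotoxicity.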

[18] = BSK_3C_VCAM1: BioMAP Diversity Plus: 3C Assay for Vascular cell adhesion molecule 1 (VCAM1) Biomarker Activity (AID 2282999); details: BioMAP 3C HUVEC, VCAM1 ELISA, cytokine-stimulated; actives raise or lower the signal
Summary of the method: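 Activity fitted in both directions relative to DMSO, with ELISA measurement of the surface marker on primary HUVEC (3C) at 24 h post-treatment; parallel SRB staining (0.1% SRB, TCA-fixed, 560 nm) flagged overt cytotoxicity.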

[19] = BSK_4H_Eotaxin3: BioMAP Diversity Plus: 4H Assay for Eotaxin 3 Biomarker Activity (AID 2283000); details: primary human endothelial cells (HUVEC); actives raise or lower the signal
Summary of the method: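 ELISA quantitation of CCL26 (Eotaxin-3) protein from chemically dosed human vascular endothelial cells at 24 h; increases and decreases both scored relative to DMSO-treated baseline.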

Measured: AC50

CC1(C)C(=O)N(Cl)C(=O)N1Br
not listed: [12] | [13] | [14] | [15] | [16] | [17] | [18] | [19]
inactive: all other assays above

COS(=O)(=O)O
not listed: [4] | [5] | [15] | [16] | [17] | [18] | [19]
inactive: all other assays above

C[Si](C)(C)O[Si](C)(C)C
not listed: [5] | [9] | [13] | [15] | [16] | [17] | [18] | [19]
inactive: all other assays above

CCc1cc(C(C)(C)C)c(O)c(C(C)(C)C)c1
inactive: [1] | [2] | [12] | [4] | [6] | [15] | [8] | [11] | [14]
active: [5] 11.4 µM | [7] 54 µM | [10] 52.6 µM

CCC(Cl)C(Cl)C(Cl)CC(Cl)C(Cl)C(C)Cl (centres undefined)
active: [1] 11 µM | [10] 43.4 µM
not listed: [3] | [7] | [16] | [17] | [18] | [19]
inactive: all other assays above

C=Cc1ccncc1
active: [3] 84.1 µM | [6] 30.8 µM | [15] 37.5 µM | [7] 21.8 µM | [9] 61.5 µM | [10] 25.1 µM | [11] 26.8 µM
inactive: [1] | [2] | [12] | [13] | [8] | [14]

CC/C=C\CC/C=C/CO
inactive: [1] | [2] | [12] | [13] | [4] | [5] | [6] | [15] | [8] | [11]
active: [10] 48.2 µM

CCC1(C)NC(=O)NC1=O (centres undefined)
not listed: [3] | [4] | [5] | [16] | [17] | [18] | [19]
inactive: all other assays above

OCc1ccc(Cl)cc1Cl
inactive: [1] | [2] | [3] | [13] | [6] | [15] | [8] | [10] | [11] | [14]

O=C1c2ccccc2C(=O)c2c(O)ccc(O)c21
active: [9] 2.27 µM | [10] 4.07 µM | [16] 1.21 µM | [17] 3.02 µM | [19] 4.31 µM
not listed: [4]
inactive: all other assays above

OCCOCCN1CCN(C2=Nc3ccccc3Sc3ccccc32)CC1
active: [10] 176 µM | [14] 75.8 µM
not listed: [3] | [4] | [7] | [16] | [17] | [18] | [19]
inactive: all other assays above

COc1ccc(CCC(C)=O)cc1
not listed: [3] | [5] | [13] | [16] | [17] | [18] | [19]
inactive: all other assays above

CSCCC=O
not listed: [3] | [4] | [5] | [12]
inactive: all other assays above

CCCC1O[C@@H]2C[C@H]3[C@@H]4CCC5=CC(=O)C=C[C@]5(C)[C@H]4[C@@H](O)C[C@]3(C)[C@]2(C(=O)CO)O1 (some centres undefined)
inactive: [1] | [13] | [5] | [6] | [15] | [7] | [8] | [11]
active: [10] 78.9 µM | [14] 37.5 µM

OCC#CCO
not listed: [2] | [3] | [12] | [16] | [17] | [18] | [19]
inactive: all other assays above

COc1ccc(OC)c(N=Nc2c(O)ccc3ccccc23)c1
active: [10] 0.493 µM | [17] 12.2 µM | [18] 20 µM | [19] 9.47 µM
not listed: [2] | [3] | [4] | [6]
inactive: all other assays above

O=C(O)CNc1ccccc1
inactive: [1] | [12] | [13] | [4] | [7] | [8] | [9] | [10] | [11] | [14]

CCCCCC(=O)CC
inactive: [1] | [3] | [13] | [6] | [15] | [7] | [8] | [10] | [11] | [14]

CC(=O)CC(=O)Nc1ccccc1
not listed: [2] | [4] | [7] | [14] | [16] | [17] | [18] | [19]
inactive: all other assays above

Cc1ccc(C)o1
inactive: [1] | [2] | [5] | [15] | [7] | [8] | [10] | [11] | [14]

C=C(CC(=O)O)C(=O)O
inactive: [1] | [12] | [13] | [6] | [15] | [7] | [8] | [10] | [11] | [14]
